From PubChem BioAssay (EPA / NIEHS)
Activity calls are given as the source filed them. How the source made its calls: active means hit-call score of the fitted dose curve at least 0.9, where 1 is the maximum; inactive means score below 0.9.

Columns and labels:
[1] = APR_HepG2_CellCycleArrest_1hr: Apredica 1-hour HepG2 Assay for Cell Cycle Arrest (AID 2282666); conditions: high-content imaging, actives raise or lower the signal
Procedure, shortened: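 Cell cycle arrest scored from nuclear DNA content (Hoechst 33342) using high-content imaging of fixed HepG2 cells after 1 h treatment across 0.39–200 uM, in duplicate. Gain or loss fitted relative to 0.5% DMSO.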

[2] = APR_HepG2_MicrotubuleCSK_1hr: Apredica 1-hour HepG2 Assay for Microtubule CSK Stabilty (AID 2282669); conditions: HepG2 microtubule cytoskeleton imaging, actives raise or lower the signal
Procedure, shortened: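 Alpha-tubulin immunofluorescence, imaged by automated high-content microscopy with Hoechst nuclear segmentation, measured cytoskeletal change after 1 h dosing of HepG2 at 0.39–200 uM in 0.5% DMSO. Activity fitted in both directions relative to DMSO.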

[3] = APR_HepG2_NuclearSize_1hr: Apredica 1-hour HepG2 Assay for Nuclear Size (AID 2282670); conditions: high-content imaging, actives raise or lower the signal
Procedure, shortened: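 Nuclear size measured by high-content imaging of Hoechst 33342 nuclear stain after formaldehyde fixation; human HepG2 line exposed 1 hr to compounds at 0.39–200 uM in 0.5% DMSO, with bidirectional curve fitting relative to DMSO.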

[4] = APR_HepG2_MitoticArrest_1hr: Apredica 1-hour HepG2 Assay for Mitotic Arrest (AID 2282672); conditions: high-content imaging, actives raise or lower the signal
Procedure, shortened: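 Ten-point concentration series (0.39 to 200 uM, duplicates, 0.5% v/v DMSO) applied to human HepG2 liver cells for 1 hr. High-content imaging of phospho-histone H3 and Hoechst-stained nuclei after fixation and permeabilization; DMSO-normalised bidirectional fit.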

[5] = APR_HepG2_P-H2AX_1hr: Apredica 1-hour HepG2 Assay for H2AX Phosphorylation (AID 2282673); conditions: high-content imaging, actives raise or lower the signal
Procedure, shortened: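 Phospho-H2A.x immunofluorescence (1:200, FITC secondary) plus Hoechst nuclear stain, quantified by high-content imaging in HepG2 after 1 hr compound exposure. Ten concentrations, 0.39 to 200 uM, in duplicate with 0.5% DMSO; fit both directions against DMSO.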

[6] = APR_HepG2_MitoMass_1hr: Apredica 1-hour HepG2 Assay for Mitochondrial Mass (AID 2282674); conditions: high-content imaging, actives raise or lower the signal
Procedure, shortened: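 Mitochondrial mass is taken from MitoTracker Red CMXRos (250 nM, 30 min, pre-fixation) fluorescence imaged at 20x in HepG2 cells. Exposure lasted 1 hr across ten concentrations, 0.39 to 200 uM, 0.5% DMSO; DMSO baseline, bidirectional fitting.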

[7] = APR_HepG2_CellCycleArrest_24hr: Apredica 24-hour HepG2 Assay for Cell Cycle Arrest (AID 2282905); conditions: imaging, actives raise or lower the signal;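 further: cell cycle arrest scored as ratio of 2N to 4N nuclear DNA content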
Procedure, shortened: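 Compounds (0.39 to 200 uM, final DMSO 0.5% v/v) are applied to HepG2 cells for 24 hours; cells are then fixed, permeabilized and nuclei labeled with Hoechst 33342. Automated imaging measures DNA content, and activity is fitted in both directions against DMSO.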

[8] = APR_HepG2_StressKinase_1hr: Apredica 1-hour HepG2 Assay for Stress Kinase (AID 2282906); conditions: HepG2 stress kinase (phospho-c-Jun) imaging, actives raise or lower the signal
Procedure, shortened: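 High-content imaging of phospho-c-Jun immunostaining (with Hoechst nuclear identification) after a 1 h exposure of HepG2 cells to 10 concentrations from 0.39 to 200 uM, final DMSO 0.5%. Fitted bidirectionally against DMSO.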

[9] = APR_HepG2_NuclearSize_24hr: Apredica 24-hour HepG2 Assay for Nuclear Size (AID 2282907); conditions: high-content imaging, actives raise or lower the signal
Procedure, shortened: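 Nuclear size is measured by fluorescence high-content imaging of Hoechst-labelled HepG2 nuclei after 24 hr of treatment (0.39–200 uM, 0.5% DMSO). Cells are fixed in 3.7% formaldehyde before staining, and DMSO serves as the baseline for bidirectional curve fitting.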

[10] = APR_HepG2_CellLoss_24hr: Apredica 24-hour HepG2 Assay for Cell Loss (AID 2282908); conditions: high-content imaging;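 on AC50: fit in both directions so a hit may be cell loss or gain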
Procedure, shortened: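 Nuclear count serves as the viability measure: treated cells are fixed, permeabilized and labelled with Hoechst 33342, and six images per well are analysed to identify valid nuclei. Doses span 0.39–200 uM, and activity in either direction is scored against DMSO.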

[11] = APR_HepG2_MicrotubuleCSK_24hr: Apredica 24-hour HepG2 Assay for Microtubule CSK Stabilty (AID 2282909); conditions: HepG2 microtubule cytoskeleton imaging, actives raise or lower the signal
Procedure, shortened: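 Compounds were applied to HepG2 cells for 24 hours across 0.39–200 uM in duplicate, with final DMSO at 0.5% v/v. Fixed, permeabilized cells were labeled for alpha-tubulin and nuclei, and tubulin fluorescence was quantified by imaging, fitted bidirectionally against DMSO.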

[12] = APR_HepG2_MitoticArrest_24hr: Apredica 24-hour HepG2 Assay for Mitotic Arrest (AID 2282910); conditions: high-content imaging, actives raise or lower the signal
Procedure, shortened: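 HepG2, 24 hr dosing, 0.39–200 uM, 0.5% DMSO final. Formaldehyde-fixed, Triton-permeabilised, anti-phospho-histone H3 plus Hoechst. ArrayScan imaging at 20x; bidirectional fit vs DMSO baseline.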

[13] = APR_HepG2_MitoMass_24hr: Apredica 24-hour HepG2 Assay for Mitochondrial Mass (AID 2282912); conditions: high-content imaging, actives raise or lower the signal
Procedure, shortened: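 After 24 hr of treatment at 0.39 to 200 uM, HepG2 cells take up 250 nM MitoTracker Red CMXRos for 30 min and are then fixed with 3.7% formaldehyde. Per-well images are quantified, and any change in either direction is scored against solvent.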

[14] = APR_HepG2_CellCycleArrest_72hr: Apredica 72-hour HepG2 Assay for Cell Cycle Arrest (AID 2282914); conditions: high-content imaging, actives raise or lower the signal
Procedure, shortened: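 HepG2, 72 hr exposure, 10-point 0.39–200 uM, duplicate, 0.5% DMSO final. Fix 3.7% formaldehyde 30 min RT, Triton X-100 0.5%, Hoechst 33342 2 ug/mL. ArrayScan 20x, six fields/well; DNA content per nucleus; bidirectional fit vs DMSO.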

[15] = APR_HepG2_CellLoss_1hr: Apredica 1-hour HepG2 Assay for Cell Loss (AID 2282668); conditions: high-content imaging;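 further: curves fitted both ways against DMSO so gain or loss of cells counts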
Procedure, shortened: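 Cell number comes from high-content imaging of Hoechst-labelled nuclei in fixed HepG2 cells. Cells were exposed for 1 h to ten concentrations from 0.39 to 200 uM in 0.5% DMSO. Gain or loss was fitted against DMSO controls.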

[16] = APR_HepG2_p53Act_1hr: Apredica 1-hour HepG2 Assay for p53 Activation (AID 2282671); conditions: high-content imaging, actives raise or lower the signal
Procedure, shortened: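 After 1 h exposure (0.39–200 uM, 0.5% DMSO final, duplicates), fixed HepG2 cells were labelled with anti-p53 antibody plus Hoechst nuclear stain. Fluorescence quantified by automated 20x imaging; changes fitted in both directions against DMSO.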

[17] = APR_HepG2_MitoMembPot_1hr: Apredica 1-hour HepG2 Assay for Mitochondrial Membrane Potential (AID 2282675); conditions: imaging, actives raise or lower the signal
Procedure, shortened: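 Mitochondrial membrane potential read as MitoTracker Red CMXRos intensity by automated imaging of fixed HepG2 cells. Dye at 250 nM for 30 min pre-fixation; compounds 0.39 to 200 uM for 1 hour, duplicate wells, 0.5% DMSO.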

[18] = APR_HepG2_MitoMembPot_24hr: Apredica 24-hour HepG2 Assay for Mitochondrial Membrane Potential (AID 2282911); conditions: imaging, actives raise or lower the signal
Procedure, shortened: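 HepG2, 24 hr dosing, 10 concentrations 0.39–200 uM, 0.5% DMSO final. Live-cell MitoTracker Red CMXRos 250 nM 30 min, then 3.7% formaldehyde fix. HCS fluorescence imaging, 20x; bidirectional fit vs DMSO baseline.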

[19] = APR_HepG2_p53Act_24hr: Apredica 24-hour HepG2 Assay for p53 Activation (AID 2282913); conditions: high-content imaging, actives raise or lower the signal;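 further: p53 protein immunofluorescence averaged per cell in HepG2 with Hoechst nuclei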
Procedure, shortened: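 Read-out: Cy5 immunofluorescence for p53 in fixed, permeabilized HepG2, imaged by HCS with Hoechst-defined nuclei. Dosing was 24 hr at 0.39–200 uM in 0.5% DMSO. Curves were fitted bidirectionally relative to DMSO.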

[20] = APR_HepG2_CellLoss_72hr: Apredica 72-hour HepG2 Assay for Cell Loss (AID 2282915); conditions: high-content imaging
Procedure, shortened: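 HepG2 cells exposed 72 h to compound at 0.39–200 uM (10 concentrations, duplicate) in 0.5% DMSO. Fixed with 3.7% formaldehyde and Hoechst 33342-stained. Imaged at 20x; nuclear count gives cell number, fitted bidirectionally versus DMSO.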

Measured: AC50

CN(C)[C@@H]1C(=O)C(C(N)=O)=C(O)[C@@]2(O)C(=O)C3=C(O)c4c(O)cccc4[C@@](C)(O)[C@H]3[C@H](O)[C@@H]12
not listed: [15] | [16] | [17] | [18] | [19] | [20]
inactive: all other assays above

CCC(CC)Nc1c([N+](=O)[O-])cc(C)c(C)c1[N+](=O)[O-]
active: [18] 84.3 µM | [20] 108 µM
not listed: [8]
inactive: all other assays above

CNC(=O)Oc1cccc2c1OC(C)(C)O2
active: [7] 127 µM | [10] 83.8 µM | [20] 86.6 µM
not listed: [1] | [8] | [18]
inactive: all other assays above

COc1ccc(C(=CC(=O)N2CCOCC2)c2ccc(Cl)cc2)cc1OC
not listed: [3] | [15] | [17] | [18] | [20]
inactive: all other assays above

CCOP(=S)(OCC)Oc1ccc2c(C)c(Cl)c(=O)oc2c1
active: [12] 114 µM
not listed: [8] | [20]
inactive: all other assays above

CCNc1nc(Cl)nc(NC(C)(C)C#N)n1
not listed: [8] | [17] | [18]
inactive: all other assays above

CCCCOC(=O)[C@@H](C)Oc1ccc(Oc2ccc(C#N)cc2F)cc1
active: [7] 96.9 µM
not listed: [15] | [18] | [20]
inactive: all other assays above

CCC(=NOC/C=C/Cl)C1=C(O)CC(C2CCOCC2)CC1=O (stereo unspecified)
not listed: [8] | [17] | [18]
inactive: all other assays above

CC[C@H](C)[C@H]1O[C@]2(C=C[C@@H]1C)C[C@@H]1C[C@@H](C/C=C(\C)[C@@H](O[C@H]3C[C@H](OC)[C@@H](O[C@H]4C[C@H](OC)[C@@H](NC)[C@H](C)O4)[C@H](C)O3)[C@@H](C)/C=C/C=C3\CO[C@@H]4[C@H](O)C(C)=C[C@@H](C(=O)O1)[C@]34O)O2
active: [16] 26.8 µM | [5] 16.8 µM | [10] 2.55 µM | [11] 12.6 µM | [12] 12.7 µM | [13] 8.64 µM
not listed: [3] | [8] | [15] | [18]
inactive: all other assays above

S=C1NCCN1
not listed: [3] | [15] | [17] | [18]
inactive: all other assays above

Nc1c(Cl)cc([N+](=O)[O-])cc1Cl
not listed: [3] | [15] | [16] | [17] | [19] | [20]
inactive: all other assays above

Cc1ccn2nc(S(=O)(=O)Nc3c(F)cccc3F)nc2n1
not listed: [8] | [15] | [16] | [17] | [18] | [19]
inactive: all other assays above

COc1cccc(C(=O)NN(C(=O)c2cc(C)cc(C)c2)C(C)(C)C)c1C
not listed: [1] | [8] | [17]
inactive: all other assays above

CCCCSP(=O)(SCCCC)SCCCC
not listed: [3] | [8] | [15] | [17] | [20]
inactive: all other assays above
